Bioassay records (PubChem)
Compounds with a hit are over-represented: about 10% of the library has one in this group of screens.
VDR inh = Inhibitors of the vitamin D receptor (VDR): qHTS | Potency, µM, inactives show max response, negative = inhibition, hits mostly inhibitors | hit rate 0.93% among 400,000 | Vitamin D3 receptor (Homo sapiens), P11473 | VDR-SRC2-3 peptide fluorescence polarization, 2 h; note: potency is the fitted concentration of half-maximal effect
Target sequence (P11473 whole entry, looked up): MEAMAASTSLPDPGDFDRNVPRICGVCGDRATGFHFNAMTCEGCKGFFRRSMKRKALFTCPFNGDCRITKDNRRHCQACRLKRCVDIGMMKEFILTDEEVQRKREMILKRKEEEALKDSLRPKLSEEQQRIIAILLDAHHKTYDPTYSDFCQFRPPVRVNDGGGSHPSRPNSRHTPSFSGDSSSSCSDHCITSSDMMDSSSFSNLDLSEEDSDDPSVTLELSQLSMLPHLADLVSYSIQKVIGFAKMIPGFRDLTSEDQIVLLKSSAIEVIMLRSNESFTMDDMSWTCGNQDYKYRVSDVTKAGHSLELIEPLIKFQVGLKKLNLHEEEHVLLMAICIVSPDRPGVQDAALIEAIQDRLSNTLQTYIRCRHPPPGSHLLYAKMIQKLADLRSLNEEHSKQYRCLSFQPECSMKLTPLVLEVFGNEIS
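Inhibition of the VDR/SRC2-3 peptide interaction is quantified by fluorescence polarization. Compounds (23 nl, pintool) incubate with the reagents for 2 hours at ambient room temperature.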
Sfp inh = qHTS Assay for Inhibitors of Bacillus subtilis Sfp phosphopantetheinyl transferase (PPTase). Biochemical Sfp PPTase activity, qHTS. Potency, µM, for inactives: largest response in the series, negative = inhibition, actives largely listed as inhibitors. 4'-phosphopantetheinyl transferase ffp (Bacillus subtilis), Q9F4F7. hit rate 3.5% among 310,000;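 note: the enzyme is Sfp with the accession as filed and its product quenches rhodamine fluorescence; potency is the fitted concentration of half-maximal effect; 0% = enzyme reaction without inhibitor and -100% = no enzyme wells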
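Sfp 15 nM + cpd, 15 min RT; start w/ rhodamine-CoA 5 uM, BHQ-2-YbbR 12.5 uM (final); 50 mM Hepes pH 7.6, 10 mM MgCl2, 0.01% NP-40, 0.01% BSA; read 525/598 nm at 0 and 30 min.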
G9a inh = qHTS Assay for Inhibitors of Histone Lysine Methyltransferase G9a; Histone-lysine N-methyltransferase EHMT2 (Homo sapiens), Q96KQ7; G9a H3K9 monomethylation, AlphaScreen, 2 h; Potency, µM (doses to about 102 µM), for the others: at the top dose activity, negative = inhibition, actives largely listed as inhibitors; hit rate 8.8% among 350,000; AID 504332, 2011; note: potency is the fitted concentration of half-maximal effect; nearly all actives have a fitted effect of over 75% in size
Target sequence (Q96KQ7 913-1193 limits assumed): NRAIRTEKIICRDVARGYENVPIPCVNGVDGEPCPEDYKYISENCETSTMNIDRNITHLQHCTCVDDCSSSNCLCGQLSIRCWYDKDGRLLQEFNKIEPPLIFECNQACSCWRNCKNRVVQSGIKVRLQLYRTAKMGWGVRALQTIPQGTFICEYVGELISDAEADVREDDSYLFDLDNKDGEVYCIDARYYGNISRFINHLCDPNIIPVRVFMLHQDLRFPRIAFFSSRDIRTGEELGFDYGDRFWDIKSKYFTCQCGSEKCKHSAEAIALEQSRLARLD
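Readings reflect AlphaScreen signal from monomethyl-H3K9 antibody detection. HMT at 20 nM; substrate b-H3K9 500 nM; cofactor SAM 20 uM; 2 h RT reaction; compounds tested as titrations in qHTS with 15 min preincubation.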
PLK1 PBD block = qHTS for Inhibitors of PLK1-PDB (polo-like kinase 1 - polo-box domain): Primary Screen; Serine/threonine-protein kinase PLK1 (Homo sapiens), P53350; Plk1 PBD binding of FITC phosphopeptide, fluorescence polarization; Potency, µM, inactives show max response, negative = inhibition, most hits filed as inhibitors; hit rate 2.8% among 360,000; AID 720504, 2013; note: potency is the fitted concentration of half-maximal effect; series mostly up to about 57 µM; nearly all actives have a fitted effect of over 65% in size
CCT modulator = High-Throughput Screening for Modulators of Cytosolic Chaperonin Activity; purified chaperonin ATPase assay, HTRF ADP detection, 30 min; activity change, % (no concentration beside the values), hits read low; hit rate 0.3% among 360,000; in the data active = activity change below about -30%
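TRiC (40 or 20 nM final, by batch activity) in 30 mM Tris pH 7.4, 100 mM KCl, 5 mM MgCl2, 1 mM DTT was treated with compound at 76 uM single dose, then 10 uM ATP, 30 min at 37 °C. ADP was read by HTRF Transcreener.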
Mm-Cpn inhibitor = Inhibitors of TCP-1 ring complex (TRiC) of Methanococcus maripaludis (MmCpn): qHTS | purified Mm-Cpn ATPase, ADP Transcreener TR-FRET | AID 504842, 2011 | Chaperonin Mm-Cpn (Methanococcus maripaludis) | Potency, µM (top dose mostly 76.9 µM), for inactives: at the top dose activity, negative = inhibition, hits mostly inhibitors | hit rate 0.031% among 330,000; note: potency is the fitted concentration of half-maximal effect; nearly all actives have a fitted effect of over 80% in size
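Reaction buffer contained 30 mM Tris pH 7.4, 100 mM KCl, 5 mM MgCl2 and 1 mM DTT. Mm-CPN (25 nM final) hydrolysed 10 uM ATP over 30 min at 37°C; ADP was read by HTRF.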
* marks the source's active call; other numbers are inactive results; [ ] = dose if it differs, or a comment. Unless noted, calls come from the whole dose curve; as a rule, active = well fitted curve in the direction sought with a large enough effect; inconclusive = small, poorly fitted or top-dose-only effect, or another doubt; inactive = no such curve, though single readings can be large; an effect the other way counts as inactive or inconclusive. Unless noted, % is set by controls: 0 for no effect and ±100 for the full control effect.

O=C(NCCCN1CCOCC1)c1sc2cc(Cl)ccc2c1Cl was read as VDR inh -3.7%, Sfp inh 9.1%, G9a inh -6.2%, PLK1 PBD block -5.2%, CCT modulator 2.0 and Mm-Cpn inhibitor -3.8%.
For CC1CN(CCOc2ccc(F)cc2)CC(C)O1 (stereo unspecified) the results were VDR inh 3.3%, Sfp inh -19.8%, G9a inh 7.08µM*, PLK1 PBD block 1.5%, CCT modulator 1.1 and Mm-Cpn inhibitor -5.3%.
For O=c1c(-c2ccccc2)nc2cnc(N3CCOCC3)nc2n1Cc1ccc(F)cc1 the results were VDR inh 3.7%, Sfp inh 7.4% and G9a inh 13.3%[0.501 µM].
Cc1cccc(S(=O)(=O)c2cn(C)c3cc(N4CCN(c5ccccc5)CC4)c(F)cc3c2=O)c1 was read as VDR inh 14.4% and G9a inh -5.4%[59 µM].
CC(C)N(Cc1ccccc1)C(=S)Nc1cccnc1 was read as VDR inh 6.5%, Sfp inh 16.5%, G9a inh 16.6%[59 µM], PLK1 PBD block -5.2%, CCT modulator -1.7 and Mm-Cpn inhibitor 0.6%.
COc1ccc2c(c1)c1c(c(=O)n(CCc3ccccc3)c(=O)n1Cc1ccc(F)cc1)n2C was read as VDR inh 6.3% and G9a inh -29.1%[59 µM].
For Cc1ccccc1Cc1n[nH]c(=S)n1N the results were VDR inh -6.3%, Sfp inh -29.9%, G9a inh 2.51µM*, PLK1 PBD block -11.0%, CCT modulator -2.5 and Mm-Cpn inhibitor -0.4%.
`CCOc1ccc(-c2csc(C3COc4ccccc4O3)n2)cc1` (stereo unspecified) gave VDR inh -4.2%, PLK1 PBD block -6.5% and CCT modulator -3.4.
`CCCCCc1ccc(OCCCC[n+]2cccc(C)c2)c(CCCCC)c1` gave VDR inh -3.8%, Sfp inh -8.4%, G9a inh inconclusive, PLK1 PBD block -12.4%, CCT modulator -0.5 and Mm-Cpn inhibitor 0.2%.
Screening COc1ccccc1CNC(=O)c1ccc2nc(-c3ccccc3)c(-c3ccccc3)nc2c1 returned VDR inh 10.7% and G9a inh -3.2%[59 µM].
Screening CN(C)CCNC(=O)c1cccc(NS(=O)(=O)c2ccc(Cl)c(Cl)c2)c1 returned VDR inh 26.3%, Sfp inh -20.6%, G9a inh inconclusive, PLK1 PBD block -21.5%, CCT modulator -0.3 and Mm-Cpn inhibitor -4.5%.
Screening COc1c(/C=N/Nc2ccc(C(=O)O)cc2)c(CCN(C)C(C)=O)cc2c1OCO2 returned VDR inh -16.2%, Sfp inh 5.1%, G9a inh 44.7µM*, PLK1 PBD block 1.5%, CCT modulator -1.4 and Mm-Cpn inhibitor -1.6%.
Screening CCOc1ccc(NC(=S)N(CCc2c(C)[nH]c3ccccc23)Cc2cccnc2)cc1 returned VDR inh -1.1%, Sfp inh 4.0%, G9a inh inconclusive, PLK1 PBD block -5.2%, CCT modulator -1.0 and Mm-Cpn inhibitor -2.2%.
O=c1oc(-c2cccnc2)nc2ccccc12 was read as VDR inh 0.4%, Sfp inh 3.5%, G9a inh inconclusive, PLK1 PBD block -13.9%, CCT modulator 2.6 and Mm-Cpn inhibitor 0.0%.
For CC(C)(C)c1ccc(C(=O)NCCc2csc3nc(-c4ccccc4F)nn23)cc1 the results were VDR inh 5.5% and G9a inh -0.4%[59 µM].
Screening Cc1ccc2oc(=O)c3cnn(CC(=O)Nc4cccc(C(F)(F)F)c4)c3c2c1 returned VDR inh -16.7% and G9a inh 1.4%[59 µM].
For CC1(C)CC(=O)C=C(Nc2ccc(O)c(C(=O)O)c2)C1 the results were VDR inh -2.7%, Sfp inh -0.8%, G9a inh 44.7µM*, PLK1 PBD block -3.2%, CCT modulator -0.2 and Mm-Cpn inhibitor -1.9%.
Screening CCOC(=O)N1CCN(C(=O)C2CCN(Cc3ccc(O)c(OCC)c3)CC2)CC1 returned VDR inh -11.5%, Sfp inh 19.3%, G9a inh 7.08µM*, PLK1 PBD block 0.5%, CCT modulator -2.6 and Mm-Cpn inhibitor -0.4%.
O=C(COC(=O)/C=C/c1cccc(Cl)c1)Nc1ccc2[nH]c(=O)[nH]c2c1 was read as VDR inh -24.0%, G9a inh 31.6µM*, PLK1 PBD block -7.5%, CCT modulator -2.9 and Mm-Cpn inhibitor -1.6%.
For COc1ccc(OC)c(C(=O)NC(CC(N)=O)c2ccc(N3CCN(c4ccccc4)CC3)c([N+](=O)[O-])c2)c1 (stereo unspecified) the results were VDR inh -5.4%, Sfp inh 11.0%, G9a inh inconclusive, PLK1 PBD block 1.4%, CCT modulator -0.8 and Mm-Cpn inhibitor 0.1%.
`Cc1ccccc1NC(=S)NC(=O)/C=C/c1ccco1` gave VDR inh inconclusive, Sfp inh inconclusive, PLK1 PBD block 21.2µM*, CCT modulator 1.9 and Mm-Cpn inhibitor -3.2%.
`Cc1ccc(S(=O)(=O)N2[C@@H](c3ccc(C(C)(C)C)cc3)C(C(=O)O)=CC[C@H]2c2ccc(Cl)c(Cl)c2)cc1` gave VDR inh 2.3%, PLK1 PBD block 26.7µM*, CCT modulator -2.1 and Mm-Cpn inhibitor 0.2%.
Screening Cc1ccc2cc(CN(CCO)Cc3nnnn3Cc3ccc(F)cc3)c(=O)[nH]c2c1 returned VDR inh -6.4%, Sfp inh -2.2%, G9a inh 31.6µM*, PLK1 PBD block -10.8%, CCT modulator -13.6 and Mm-Cpn inhibitor 0.0%.
CC(C)(C)OC(=O)N1CCC(c2c(C(=O)N3CCN(c4ccccc4F)CC3)cnn2-c2ccccc2Cl)CC1 was read as VDR inh 7.6% and G9a inh inconclusive.
`CCOC(=O)c1sc(NC(=O)c2cc3nc(-c4ccccc4)cc(C(F)(F)F)n3n2)c(C(=O)OCC)c1C` gave VDR inh 6.8% and G9a inh 4.5%[59 µM].
C/C(=N\N1CCN(Cc2ccccc2Cl)CC1)c1ccc([N+](=O)[O-])cc1 was read as VDR inh 4.6%, Sfp inh 7.0%, G9a inh 15.8µM*, PLK1 PBD block -3.1%, CCT modulator -0.6 and Mm-Cpn inhibitor -3.8%.
Cc1cc(NS(=O)(=O)c2ccc(NC(=S)NC(=O)c3cccc(S(=O)(=O)N(C)C)c3)cc2)no1 was read as VDR inh -7.0%, Sfp inh -26.9%, G9a inh 35.5µM*, PLK1 PBD block inconclusive, CCT modulator 0.5 and Mm-Cpn inhibitor -1.7%.
